Test in all cases: DAPPL (digital affinity profiling via proximity ligation, sequencing); 10 mM Tris-HCl pH 7.5, 50 mM NaCl, 1 mM DTT, 4% glycerol, room temperature, 30 min; GST-TFs on glutathione beads, 16-mer random dsDNA library, 0.1% formaldehyde crosslink after washing; high values mean tight binding
Conditions in all cases: protein: recombinant; tags: N-terminal GST; dsDNA, one strand shown

One experiment addresses T1, FLI1 (Homo sapiens, UniProt Q01543 1-452).
T1 sequence: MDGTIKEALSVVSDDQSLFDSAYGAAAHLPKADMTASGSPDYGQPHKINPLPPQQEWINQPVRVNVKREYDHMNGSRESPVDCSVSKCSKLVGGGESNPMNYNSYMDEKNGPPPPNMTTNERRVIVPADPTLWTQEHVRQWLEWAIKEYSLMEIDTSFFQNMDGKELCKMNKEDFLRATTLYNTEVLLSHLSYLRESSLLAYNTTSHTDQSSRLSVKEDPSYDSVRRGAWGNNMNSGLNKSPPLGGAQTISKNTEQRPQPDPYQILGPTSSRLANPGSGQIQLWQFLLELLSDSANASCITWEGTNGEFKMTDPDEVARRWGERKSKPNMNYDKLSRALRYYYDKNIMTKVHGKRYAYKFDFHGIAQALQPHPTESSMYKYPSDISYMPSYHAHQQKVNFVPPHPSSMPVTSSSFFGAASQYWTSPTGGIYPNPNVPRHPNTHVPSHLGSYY
Summed up: (§1)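 Human transcription factors were made in yeast as GST fusions, captured on glutathione beads and barcoded with DNA. With a tag-only sample included, the pool was incubated with 200 nmole of a random double-stranded 16-mer DNA library in Tris/NaCl/DTT/glycerol buffer at room temperature for 30 min, then crosslinked with 0.1% formaldehyde after washing, ligated by proximity, amplified and sequenced. For binding signal, each hexamer's read frequency for a factor is divided by its frequency for the tag-only sample.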

The target of a further experiment is T2, ELK1 (Homo sapiens, UniProt P19419 1-428).
T2 sequence: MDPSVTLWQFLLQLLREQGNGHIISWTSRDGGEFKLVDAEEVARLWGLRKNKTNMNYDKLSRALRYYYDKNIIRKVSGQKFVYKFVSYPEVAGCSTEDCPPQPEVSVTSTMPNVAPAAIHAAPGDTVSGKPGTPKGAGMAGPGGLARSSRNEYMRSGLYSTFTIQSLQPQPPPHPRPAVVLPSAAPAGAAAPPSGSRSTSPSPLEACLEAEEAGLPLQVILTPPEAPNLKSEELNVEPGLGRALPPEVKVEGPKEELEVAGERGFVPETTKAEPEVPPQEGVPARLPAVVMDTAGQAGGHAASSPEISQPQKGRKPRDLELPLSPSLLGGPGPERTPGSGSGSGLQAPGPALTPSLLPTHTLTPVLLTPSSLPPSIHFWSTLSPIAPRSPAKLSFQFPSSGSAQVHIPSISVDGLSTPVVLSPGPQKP
Summed up: as §1

Another experiment concerns the target T3, GABPA (Homo sapiens, UniProt Q06546 1-454).
T3 sequence: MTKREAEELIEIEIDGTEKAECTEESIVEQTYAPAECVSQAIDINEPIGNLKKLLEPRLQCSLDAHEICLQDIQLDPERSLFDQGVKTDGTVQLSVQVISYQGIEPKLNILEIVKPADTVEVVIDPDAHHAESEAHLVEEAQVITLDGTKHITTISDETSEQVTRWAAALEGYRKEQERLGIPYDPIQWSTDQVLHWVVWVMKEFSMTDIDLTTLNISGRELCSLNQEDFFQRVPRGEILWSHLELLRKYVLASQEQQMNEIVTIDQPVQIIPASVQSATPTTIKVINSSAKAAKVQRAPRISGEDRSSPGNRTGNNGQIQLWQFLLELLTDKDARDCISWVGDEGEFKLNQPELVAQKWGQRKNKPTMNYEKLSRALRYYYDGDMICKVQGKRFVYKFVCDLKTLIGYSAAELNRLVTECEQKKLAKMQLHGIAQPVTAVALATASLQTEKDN
Summed up: as §1

Another experiment has as its target T4, ERG (Homo sapiens, UniProt P11308 1-479).
T4 sequence: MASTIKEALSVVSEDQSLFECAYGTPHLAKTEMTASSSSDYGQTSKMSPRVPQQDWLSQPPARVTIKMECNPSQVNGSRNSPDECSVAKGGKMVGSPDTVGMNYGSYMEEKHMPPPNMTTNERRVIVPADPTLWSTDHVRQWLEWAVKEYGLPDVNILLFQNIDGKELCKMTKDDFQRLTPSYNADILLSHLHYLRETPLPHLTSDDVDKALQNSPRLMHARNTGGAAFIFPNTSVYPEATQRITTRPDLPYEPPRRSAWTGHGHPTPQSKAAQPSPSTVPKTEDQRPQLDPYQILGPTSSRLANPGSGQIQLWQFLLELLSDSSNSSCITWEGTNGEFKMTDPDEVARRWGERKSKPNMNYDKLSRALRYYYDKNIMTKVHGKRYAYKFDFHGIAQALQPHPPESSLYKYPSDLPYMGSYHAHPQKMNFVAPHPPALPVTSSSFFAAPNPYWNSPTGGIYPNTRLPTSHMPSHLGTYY
Summed up:
as §1

The next experiment has as its target ELF1 (Homo sapiens, UniProt P32519 1-619). Summed up: as §1
The next experiment deals with T5, EHF (Homo sapiens, UniProt Q9NZC4 1-300).
T5 sequence: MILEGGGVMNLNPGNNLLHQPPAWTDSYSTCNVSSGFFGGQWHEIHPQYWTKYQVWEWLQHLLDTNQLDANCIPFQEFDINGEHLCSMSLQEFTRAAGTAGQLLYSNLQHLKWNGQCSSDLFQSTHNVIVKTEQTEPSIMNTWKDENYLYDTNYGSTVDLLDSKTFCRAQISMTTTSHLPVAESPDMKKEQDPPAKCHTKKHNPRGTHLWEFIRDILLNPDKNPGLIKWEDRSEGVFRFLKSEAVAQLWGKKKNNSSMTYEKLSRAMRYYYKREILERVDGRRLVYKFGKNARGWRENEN
Put shortly: as §1

A further experiment deals with SPI1 (Homo sapiens, UniProt P17947 1-270). Put shortly:
as §1

A further experiment has as its target SPIB (Homo sapiens, UniProt Q01892 1-262). Put shortly:
as §1

A further experiment has as its target T6, ELK3 (Homo sapiens, UniProt P41970 1-407).
T6 sequence: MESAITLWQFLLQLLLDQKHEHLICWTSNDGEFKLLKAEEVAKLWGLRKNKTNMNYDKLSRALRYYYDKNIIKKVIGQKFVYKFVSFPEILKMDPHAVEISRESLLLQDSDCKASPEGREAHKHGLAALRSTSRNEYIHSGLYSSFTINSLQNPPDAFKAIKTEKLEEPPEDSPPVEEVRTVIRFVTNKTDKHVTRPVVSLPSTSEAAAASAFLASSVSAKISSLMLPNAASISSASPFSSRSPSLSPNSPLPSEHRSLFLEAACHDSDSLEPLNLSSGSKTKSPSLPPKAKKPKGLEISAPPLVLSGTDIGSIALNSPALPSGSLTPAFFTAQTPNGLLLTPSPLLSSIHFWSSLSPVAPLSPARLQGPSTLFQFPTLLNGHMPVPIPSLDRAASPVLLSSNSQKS
Put shortly: as §1

The target of the next experiment is T7, FEV (Homo sapiens, UniProt Q99581 1-238).
T7 sequence: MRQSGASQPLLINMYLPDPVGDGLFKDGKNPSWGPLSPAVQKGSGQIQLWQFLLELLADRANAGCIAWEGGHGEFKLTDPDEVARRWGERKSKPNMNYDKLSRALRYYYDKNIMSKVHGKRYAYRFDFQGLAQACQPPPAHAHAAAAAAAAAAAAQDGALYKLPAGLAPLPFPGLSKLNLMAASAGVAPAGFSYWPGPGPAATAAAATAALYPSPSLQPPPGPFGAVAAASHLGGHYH
Summed up:
as §1

In a further experiment the target is ETV5 (Homo sapiens, UniProt P41161 1-510). Put shortly: as §1
Sequence of ETV5 (P41161 whole entry): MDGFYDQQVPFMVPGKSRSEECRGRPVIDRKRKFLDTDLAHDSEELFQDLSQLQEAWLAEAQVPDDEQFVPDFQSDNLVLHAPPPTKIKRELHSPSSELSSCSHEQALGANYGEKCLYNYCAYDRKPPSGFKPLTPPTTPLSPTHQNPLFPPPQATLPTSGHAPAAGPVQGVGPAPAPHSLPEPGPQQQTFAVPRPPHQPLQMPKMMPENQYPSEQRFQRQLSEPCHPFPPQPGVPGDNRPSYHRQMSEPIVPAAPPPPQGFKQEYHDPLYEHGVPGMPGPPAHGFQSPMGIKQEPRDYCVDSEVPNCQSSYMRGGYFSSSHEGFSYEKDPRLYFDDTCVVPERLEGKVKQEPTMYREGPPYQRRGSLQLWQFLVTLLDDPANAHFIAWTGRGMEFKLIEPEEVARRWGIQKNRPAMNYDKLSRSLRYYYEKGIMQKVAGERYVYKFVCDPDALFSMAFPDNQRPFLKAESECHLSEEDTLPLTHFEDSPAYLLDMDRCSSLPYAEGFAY
Another experiment addresses T8, SPIC (Homo sapiens, UniProt Q8N5J4 1-248).
T8 sequence: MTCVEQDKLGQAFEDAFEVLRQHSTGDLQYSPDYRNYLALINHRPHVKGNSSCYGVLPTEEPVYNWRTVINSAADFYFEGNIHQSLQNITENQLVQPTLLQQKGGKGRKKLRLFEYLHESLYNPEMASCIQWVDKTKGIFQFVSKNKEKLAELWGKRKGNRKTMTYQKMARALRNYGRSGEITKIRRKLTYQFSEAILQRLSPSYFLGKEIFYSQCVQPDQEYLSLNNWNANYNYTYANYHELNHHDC
Summed up: as §1

The next experiment addresses ELF4 (Homo sapiens, UniProt Q99607 1-663). Summed up:
as §1

Another experiment has as its target T9, ELK4 (Homo sapiens, UniProt P28324-2 1-405).
T9 sequence: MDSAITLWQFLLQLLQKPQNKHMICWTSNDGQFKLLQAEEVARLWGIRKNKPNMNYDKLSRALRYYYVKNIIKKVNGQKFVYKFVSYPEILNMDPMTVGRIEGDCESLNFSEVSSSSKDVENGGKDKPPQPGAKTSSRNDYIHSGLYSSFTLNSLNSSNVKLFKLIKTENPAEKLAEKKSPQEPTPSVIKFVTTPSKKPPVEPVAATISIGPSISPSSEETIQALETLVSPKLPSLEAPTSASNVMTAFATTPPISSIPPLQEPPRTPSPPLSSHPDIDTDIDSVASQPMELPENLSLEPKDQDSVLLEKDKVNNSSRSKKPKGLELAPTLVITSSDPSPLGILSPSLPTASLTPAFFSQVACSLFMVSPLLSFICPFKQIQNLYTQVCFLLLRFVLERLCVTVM
Summed up: as §1

The target of a further experiment is T10, ETV2 (Homo sapiens, UniProt O00321 1-342).
T10 sequence: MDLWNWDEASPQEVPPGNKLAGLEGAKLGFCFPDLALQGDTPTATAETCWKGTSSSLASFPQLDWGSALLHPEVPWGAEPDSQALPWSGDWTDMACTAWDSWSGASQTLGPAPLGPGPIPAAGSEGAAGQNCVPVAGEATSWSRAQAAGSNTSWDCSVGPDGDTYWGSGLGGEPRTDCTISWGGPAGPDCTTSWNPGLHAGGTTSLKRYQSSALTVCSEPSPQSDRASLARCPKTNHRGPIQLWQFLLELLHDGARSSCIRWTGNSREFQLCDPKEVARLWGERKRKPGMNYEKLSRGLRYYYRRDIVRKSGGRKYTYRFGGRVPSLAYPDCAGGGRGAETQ
Put shortly:
as §1

Another experiment deals with ETV1 (Homo sapiens, UniProt P50549 1-477). Put shortly:
as §1

Sequence of SPIB (Q01892 whole entry): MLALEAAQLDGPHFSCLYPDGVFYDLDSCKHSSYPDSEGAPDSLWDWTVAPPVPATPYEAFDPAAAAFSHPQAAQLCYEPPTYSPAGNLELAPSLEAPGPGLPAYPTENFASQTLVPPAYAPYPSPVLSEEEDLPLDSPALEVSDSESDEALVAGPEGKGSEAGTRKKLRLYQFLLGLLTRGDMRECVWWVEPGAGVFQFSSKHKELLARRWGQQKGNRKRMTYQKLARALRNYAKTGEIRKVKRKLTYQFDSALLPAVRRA
Sequence of ELF1 (P32519 whole entry): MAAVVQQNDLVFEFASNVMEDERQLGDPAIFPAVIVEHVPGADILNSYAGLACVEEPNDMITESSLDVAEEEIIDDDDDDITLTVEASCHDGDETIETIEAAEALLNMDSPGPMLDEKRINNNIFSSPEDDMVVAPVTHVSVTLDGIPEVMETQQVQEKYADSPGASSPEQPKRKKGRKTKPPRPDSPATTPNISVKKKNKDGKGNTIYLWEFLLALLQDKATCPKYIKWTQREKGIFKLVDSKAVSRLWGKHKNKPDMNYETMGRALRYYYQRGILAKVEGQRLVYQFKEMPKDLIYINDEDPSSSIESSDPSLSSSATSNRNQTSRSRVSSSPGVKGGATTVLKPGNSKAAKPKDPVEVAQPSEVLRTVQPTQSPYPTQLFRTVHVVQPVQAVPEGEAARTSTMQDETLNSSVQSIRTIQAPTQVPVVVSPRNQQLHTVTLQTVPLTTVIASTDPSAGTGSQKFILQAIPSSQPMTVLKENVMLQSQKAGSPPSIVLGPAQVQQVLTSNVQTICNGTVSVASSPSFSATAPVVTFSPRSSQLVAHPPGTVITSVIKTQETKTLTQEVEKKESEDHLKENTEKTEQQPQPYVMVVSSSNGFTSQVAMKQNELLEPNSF
Sequence of ETV1 (P50549 whole entry): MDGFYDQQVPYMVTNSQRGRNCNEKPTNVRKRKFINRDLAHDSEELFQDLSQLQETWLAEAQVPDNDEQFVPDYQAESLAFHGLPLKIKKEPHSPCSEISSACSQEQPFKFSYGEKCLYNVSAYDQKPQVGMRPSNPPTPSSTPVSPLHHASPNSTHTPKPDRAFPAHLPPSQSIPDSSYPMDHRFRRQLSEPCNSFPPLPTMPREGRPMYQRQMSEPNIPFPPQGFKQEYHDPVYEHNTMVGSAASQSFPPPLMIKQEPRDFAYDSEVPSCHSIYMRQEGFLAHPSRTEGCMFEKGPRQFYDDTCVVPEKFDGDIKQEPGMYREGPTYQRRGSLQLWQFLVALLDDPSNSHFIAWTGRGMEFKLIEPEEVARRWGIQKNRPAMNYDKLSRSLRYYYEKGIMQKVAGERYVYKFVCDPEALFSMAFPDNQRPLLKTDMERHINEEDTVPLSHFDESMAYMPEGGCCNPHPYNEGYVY
Sequence of ELF4 (Q99607 whole entry): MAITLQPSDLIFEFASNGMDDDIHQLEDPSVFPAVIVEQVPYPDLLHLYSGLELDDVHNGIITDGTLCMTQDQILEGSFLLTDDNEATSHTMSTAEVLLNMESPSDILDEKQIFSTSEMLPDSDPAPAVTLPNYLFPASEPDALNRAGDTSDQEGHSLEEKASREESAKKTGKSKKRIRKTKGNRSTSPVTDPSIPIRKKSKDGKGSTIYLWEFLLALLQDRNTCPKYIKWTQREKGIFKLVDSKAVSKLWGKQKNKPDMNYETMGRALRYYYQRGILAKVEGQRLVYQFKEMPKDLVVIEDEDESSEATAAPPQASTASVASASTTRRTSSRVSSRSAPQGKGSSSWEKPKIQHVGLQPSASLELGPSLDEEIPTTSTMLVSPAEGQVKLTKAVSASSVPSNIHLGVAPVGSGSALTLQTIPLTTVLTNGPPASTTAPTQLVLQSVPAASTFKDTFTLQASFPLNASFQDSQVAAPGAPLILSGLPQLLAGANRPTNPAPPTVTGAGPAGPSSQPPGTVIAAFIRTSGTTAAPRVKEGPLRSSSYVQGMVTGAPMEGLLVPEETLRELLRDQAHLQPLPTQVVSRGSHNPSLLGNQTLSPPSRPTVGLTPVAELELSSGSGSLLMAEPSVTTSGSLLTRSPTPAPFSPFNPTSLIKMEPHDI

As to GCACTG, the binding signal with FLI1 was 1.18 fold enrichment (6-mer frequency, TF over GST control); with ELK1 it was 1.12 fold enrichment (6-mer frequency, TF over GST control); in the experiment with GABPA it was 1.14 fold enrichment (6-mer frequency, TF over GST control); in the experiment with ERG, 1.07 fold enrichment (6-mer frequency, TF over GST control); in the experiment with ELF1, 1.1 fold enrichment (6-mer frequency, TF over GST control); with EHF, 1.12 fold enrichment (6-mer frequency, TF over GST control). For the same sequence, the binding signal with SPI1 is 1.14 fold enrichment (6-mer frequency, TF over GST control); with SPIB, 1.05 fold enrichment (6-mer frequency, TF over GST control); with ELK3, 1.06 fold enrichment (6-mer frequency, TF over GST control); in the experiment with FEV, 1.12 fold enrichment (6-mer frequency, TF over GST control); in the experiment with ETV5, 1.05 fold enrichment (6-mer frequency, TF over GST control); with SPIC, 1.08 fold enrichment (6-mer frequency, TF over GST control). Moreover, the binding signal in the experiment with ELF4 is 1.07 fold enrichment (6-mer frequency, TF over GST control); with ELK4 it was 1.03 fold enrichment (6-mer frequency, TF over GST control); with ETV2, 1.22 fold enrichment (6-mer frequency, TF over GST control); with ETV1, 1.08 fold enrichment (6-mer frequency, TF over GST control).
Regarding TGGTCC, the binding signal is 1.25 fold enrichment (6-mer frequency, TF over GST control) in the experiment with FLI1; 1.23 fold enrichment (6-mer frequency, TF over GST control) with ELK1; 1.18 fold enrichment (6-mer frequency, TF over GST control) with GABPA; 1.26 fold enrichment (6-mer frequency, TF over GST control) with ERG; 1.35 fold enrichment (6-mer frequency, TF over GST control) with ELF1; 1.26 fold enrichment (6-mer frequency, TF over GST control) with EHF. In addition, the binding signal with SPI1 was 1.18 fold enrichment (6-mer frequency, TF over GST control); with SPIB, 1.32 fold enrichment (6-mer frequency, TF over GST control); with ELK3 it was 1.15 fold enrichment (6-mer frequency, TF over GST control); with FEV, 1.12 fold enrichment (6-mer frequency, TF over GST control); with ETV5, 1.23 fold enrichment (6-mer frequency, TF over GST control); in the experiment with SPIC, 1.32 fold enrichment (6-mer frequency, TF over GST control). Also, the binding signal is 1.22 fold enrichment (6-mer frequency, TF over GST control) in the experiment with ELF4; 1.29 fold enrichment (6-mer frequency, TF over GST control) with ELK4; 1.23 fold enrichment (6-mer frequency, TF over GST control) with ETV2; 1.2 fold enrichment (6-mer frequency, TF over GST control) in the experiment with ETV1.
